Source: PubChem BioAssay (Tox21)
Several values for one entry are separate records, joined by “and”; a condition that tells them apart may be missing. Equal entries are not always repeated. Results filed as inconclusive are left out. Where a call stands in place of a potency, no number is given. A structure can be active in one record and inactive in another. Activity calls are given as the source filed them. Calls follow the shape of the dose curve; as a rule, active = well fitted curve in the direction sought with a large enough effect in the repeat runs; inconclusive = weak or mixed curves; inactive = no such curve, though single readings can be large; an effect the other way counts as inactive or inconclusive.

Assays:
[1] = A CellTox Green Cytotoxicity Assay to monitor cytotoxicity in HEK293 cells - 32 hour (AID 1224881); also: nearly all actives have a fitted effect of over 40% in size; also: potency is read from the fitted curve at half-maximal effect
Method in brief: (§1)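 Tox21 screen in HEK293: membrane-impermeant cyanine dye fluoresces on binding dead-cell DNA; compound pinned 5 h post-seeding, plates held at 37 C, signal read repeatedly through 40 h.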

[2] = A CellTox Green Cytotoxicity Assay to monitor cytotoxicity in HepG2 cells - 0 hour (AID 1224882); also: nearly all actives have a fitted effect of over 35% in size
Method in brief: (§2)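 Measurements at 0, 8, 16, 24, 32 and 40 h of treatment captured CellTox Green fluorescence in HepG2 cells that had been co-plated with reagent and preincubated 5 h at 37 C/5% CO2.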

[3] = A CellTox Green Cytotoxicity Assay to monitor cytotoxicity in HepG2 cells - 32 hour (AID 1224883); also: nearly all actives have a fitted effect of over 50% in size; also: potency is read from the fitted curve at half-maximal effect
Method in brief: as §2

[4] = qHTS RealTime-Glo MT Cell Viability Assay in HepG2 cells - 16 hour (AID 1224885); also: nearly all actives have a fitted effect of over 50% in size
Method in brief: (§3)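 Compound treatment began 5 h after plating HepG2 cells (600/well) with NanoLuc luciferase and prosubstrate. Plates stayed at 37 C for 40 h; luminescence was captured at six time points, 0 h through 40 h.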

[5] = qHTS RealTime-Glo MT Cell Viability Assay in HEK293 cells - 24 hour (AID 1224886); also: nearly all actives have a fitted effect of over 50% in size; also: potency is read from the fitted curve at half-maximal effect
Method in brief: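 Quantitative high-throughput screen of the Tox21 10K library in HEK293: cells and RealTime-Glo reagents plated together, compound added at 5 h, luminescence monitored through 40 h at 37 C.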

[6] = qHTS RealTime-Glo MT Cell Viability Assay in HEK293 cells - 8 hour (AID 1224887); also: nearly all actives have a fitted effect of over 50% in size; also: potency is read from the fitted curve at half-maximal effect
Method in brief: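 HEK293 + NanoLuc + prosubstrate, 600 cells/well; 5 h, 37 C/5% CO2; compound 23 nL in DMSO by pintool; 37 C; luminescence read at 0, 8, 16, 24, 32 and 40 h time points.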

[7] = A CellTox Green Cytotoxicity Assay to monitor cytotoxicity in HEK293 cells - 16 hour (AID 1224888); also: nearly all actives have a fitted effect of over 35% in size
Method in brief: as §1

[8] = qHTS RealTime-Glo MT Cell Viability Assay in HepG2 cells - 0 hour (AID 1224889); also: nearly all actives have a fitted effect of over 50% in size; also: potency is read from the fitted curve at half-maximal effect
Method in brief: as §3

[9] = A CellTox Green Cytotoxicity Assay to monitor cytotoxicity in HepG2 cells - 8 hour (AID 1224890); also: nearly all actives have a fitted effect of over 45% in size
Method in brief: as §2

SMILES | Potency [1] | Potency [2] | Potency [3] | Potency [4] | Potency [5] | Potency [6] | Potency [7] | Potency [8] | Potency [9]
Cc1cn([C@H]2C[C@H](N=[N+]=[N-])[C@@H](CO)O2)c(=O)[nH]c1=O | inactive | inactive | inactive | inactive | inactive | inactive | inactive | inactive | inactive
C[C@]12C=CC(=O)C=C1CC[C@@H]1[C@@H]2[C@@H](O)C[C@@]2(C)[C@H]1CC[C@]2(O)C(=O)CO | inactive | inactive | inactive | inactive | inactive | inactive | inactive | 21.6 µM (active) and 19.5 µM (active) | inactive
CNC[C@H](O)c1cccc(O)c1 | inactive | inactive | inactive | inactive | inactive | inactive | inactive | inactive | inactive
O=c1cc[nH]c(=S)[nH]1 | inactive | inactive | inactive | inactive | inactive | inactive | inactive | inactive | inactive
O=C(O)c1cccc([N+](=O)[O-])c1 | inactive | inactive | inactive | inactive | inactive | inactive | inactive | inactive | inactive
NC(=O)c1cnccn1 | inactive | inactive | inactive | inactive | inactive | inactive | inactive | inactive | inactive
CC1(C)[C@@H]2CC[C@@]1(C)C(=O)C2 | inactive and 8.49 µM (active) | inactive | inactive | inactive | inactive | inactive | inactive | inactive | inactive
Nc1ccn([C@H]2CC[C@@H](CO)O2)c(=O)n1 | inactive | inactive | inactive | inactive | inactive | inactive | inactive | inactive | inactive
CCCCOC(=O)CC(CC(=O)OCCCC)(OC(C)=O)C(=O)OCCCC | inactive | inactive | inactive | inactive | inactive | inactive | inactive | inactive | inactive
Oc1ccc(/C=C/c2cc(O)cc(O)c2)cc1 | inactive | inactive | – | inactive | – | inactive | inactive | inactive | inactive
CCCCC(CC)COC(=O)/C=C/c1ccc(OC)cc1 (stereo unspecified) | inactive | inactive | inactive | inactive | inactive | inactive | inactive | inactive | inactive
NC(N)=O | inactive | inactive | inactive | inactive | inactive | inactive | inactive | inactive | inactive
CCCC(CCC)C(=O)O | inactive | inactive | inactive | inactive | inactive | inactive | inactive | inactive | inactive
NC(N)=NC(=O)c1nc(Cl)c(N)nc1N | inactive | inactive | inactive | inactive | inactive | inactive | inactive | inactive | inactive
Cc1ccc(O)cc1 | inactive | inactive | inactive | inactive | inactive | inactive | inactive | inactive | inactive
O=C(O)CS | inactive | inactive | inactive | inactive | inactive | inactive | inactive | inactive | inactive
Nc1ccc(S(=O)(=O)c2ccc(N)cc2)cc1 | inactive | inactive | inactive | inactive | inactive | inactive | inactive | inactive | inactive
CCOc1ccc(NC(=O)CC(C)O)cc1 (stereo unspecified) | inactive | inactive | inactive | inactive | inactive | inactive | inactive | inactive | inactive
N=C(N)c1ccc(OCCCCCOc2ccc(C(=N)N)cc2)cc1 | inactive | inactive | 48.8 µM (active) and inactive | inactive | 19.4 µM (active) and 18.6 µM (active) | inactive | inactive | inactive | inactive
Cn1cc[nH]c1=S | inactive | inactive | inactive | inactive | inactive | inactive | inactive | inactive | inactive
O=C(c1ccccc1)c1ccccc1 | inactive | inactive | inactive | inactive | inactive | inactive | inactive | inactive | inactive
OC(Cn1cncn1)(Cn1cncn1)c1ccc(F)cc1F | inactive | inactive | inactive | inactive | inactive | inactive | inactive | inactive | inactive
Cc1noc(NS(=O)(=O)c2ccc(N)cc2)c1C | inactive | inactive | inactive | inactive | inactive | inactive | inactive | inactive | inactive
O=C(O)CCCCC(=O)O | inactive | inactive | inactive | inactive | inactive | inactive | inactive | inactive | inactive
CCCC(O)C(CC)CO (stereo unspecified) | inactive | inactive | inactive | inactive | inactive | inactive | inactive | inactive | inactive
COc1c2occc2cc2ccc(=O)oc12 | inactive | inactive | inactive | inactive | inactive and 21.9 µM (active) | inactive and 21.9 µM (active) | inactive | inactive | inactive
O=C(O)c1cccnc1 | inactive | inactive | inactive | inactive | inactive | inactive | inactive | inactive | inactive
